What all share (format): functional
The target of assay [1] is Solute carrier family 2, facilitated glucose transporter member 1 (Homo sapiens) (UniProt P11166). The assay can be described thus: ST_JUDE_LEISH: Cytotoxicity at 2uM final concentration against transgenic Leishmania Mexicana promastigotes LmGLUT1 that are glucose transport deficient and complemented with the human glucose transporter GLUT1. Activity is measured by DNA content using SYBR green in vitro.

In assay [2] the target is Hexose transporter 1 (Plasmodium falciparum) (UniProt O97467). Briefly: ST_JUDE_LEISH: Cytotoxicity at 2uM final concentration against transgenic Leishmania Mexicana promastigotes LmPfHT that are glucose transport deficient and complemented with the Plasmodium falciparum hexose transporter. Activity is measured by DNA content using SYBR green in vitro.
Assay [3] has as its target Glucose transporter (Leishmania mexicana) (UniProt O61059). The assay can be described thus: ST_JUDE_LEISH: Cytotoxicity at 2uM final concentration against transgenic Leishmania Mexicana promastigotes LmGT2 that are glucose transport deficient and complemented with the L. Mexicana glucose transporter 2. Activity is measured by DNA content using SYBR green in vitro.

Chain of Solute carrier family 2, facilitated glucose transporter member 1 (Homo sapiens) (P11166 whole entry): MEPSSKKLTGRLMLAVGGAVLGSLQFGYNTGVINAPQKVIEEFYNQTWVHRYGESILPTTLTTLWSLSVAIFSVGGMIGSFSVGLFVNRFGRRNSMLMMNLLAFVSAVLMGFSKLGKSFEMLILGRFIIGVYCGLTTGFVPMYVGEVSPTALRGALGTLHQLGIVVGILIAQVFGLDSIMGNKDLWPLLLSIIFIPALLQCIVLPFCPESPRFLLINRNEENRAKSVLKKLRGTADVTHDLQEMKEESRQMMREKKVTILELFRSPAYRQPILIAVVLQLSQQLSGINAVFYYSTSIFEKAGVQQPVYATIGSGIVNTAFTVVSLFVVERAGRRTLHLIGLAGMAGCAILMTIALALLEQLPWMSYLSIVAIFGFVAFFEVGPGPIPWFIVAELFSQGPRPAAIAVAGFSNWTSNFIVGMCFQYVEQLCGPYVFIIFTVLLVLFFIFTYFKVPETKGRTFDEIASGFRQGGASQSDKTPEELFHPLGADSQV

On to `COc1ccc2nccc([C@@H](O)CN3C4CCC3CC(NCc3ccc5c(n3)NC(=O)CS5)C4)c2n1` (stereo partly specified), for which the results for the inhibition in assay [1], in assay [2] and in assay [3] were 1.63%, 1.76% and -2.06%, respectively.
Regarding `Cc1nc(-c2cccc3c(NC(=O)N4CCc5cc6nccc(N7CCN(C)CC7)c6cc54)cccc23)no1`, the inhibition – broadly, the change of the read-out against control, counted positive when it falls – in assay [1] is 1.15%; in assay [2] it was -2.64%; in assay [3], -0.68%.
On the same counts, the results for `O=C(NC(Nc1ccc([N+](=O)[O-])cc1)C(Cl)(Cl)Cl)c1ccc(Cl)cc1` (stereo unspecified) are 0.96%, -3.03% and -2.78%.
Take `CCOCn1c(-c2ccccc2)cc2c3c(N)nc(N)nc3ccc21`: the inhibition in assay [1] stood at 98.3%; in assay [2], 100%; in assay [3], 101%.
On the same counts, the results for `OC(CNc1ccnc(Nc2cccc(Cl)c2)n1)c1cccc(C(F)(F)F)c1` (stereo unspecified) are 14.4%, 11.6% and 4.06%.
For the compound `Cn1nccc1C(=O)NCCNCc1cccc(-c2cccc(-c3nc4cc(F)ccc4[nH]3)c2)c1`, the results for the inhibition in assay [1], in assay [2] and in assay [3] were 3.43%, 3.28% and 1.11%, respectively.
`COc1cccc(-c2cccc(-c3ccc(NC(=O)c4ccc([N+](=O)[O-])o4)cc3)n2)c1`: the inhibition in assay [1] is 66.2%; in assay [2], 59.8%; in assay [3] it was 23.3%.
On the same counts, the results for `CCN(CC)CCN(Cc1ccc(-c2ccc(C(F)(F)F)cc2)cc1)C(=O)Cn1c(CCc2cc(F)cc(F)c2F)nc(=O)c2ccccc21` are 2.05%, 0.76% and -0.7%.
For `COCCNCc1cccc(-c2ccccc2CN(C(=O)c2ccc3c(c2)OCO3)c2ccc(OC)cc2)c1`, the inhibition in assay [1] came to 4.69%; in assay [2], 4.93%; in assay [3], 3.25%.
For the compound `COc1ccc2nc3cc(Cl)ccc3c(Nc3ccc(Oc4ccc(Nc5c6ccc(Cl)cc6nc6ccc(OC)cc56)cc4)cc3)c2c1`, the inhibition in assay [1] was determined as 1.15%; in assay [2], 1.19%; in assay [3] it was 1.3%.
In the same order, the values of `OC(CNc1ccnc(Nc2cccc(Cl)c2)n1)c1ccc(C(F)(F)F)cc1` (stereo unspecified) are 9.21%, 7.14% and 5.22%.
With `Cc1cc(Nc2ccc3c(c2)CCC3)n2ncnc2n1`, the inhibition was 0.63% in assay [1], 0.55% in assay [2] and 0.55% in assay [3].

These data come from ChEMBL document CHEMBL3433997, “St. Jude Leishmania screening dataset” (2016).
